According to PMC4336329 (PLoS ONE, 2015):
Screen size: about 310,000 compounds; about 14,000 (4.5%) showed an effect of 50% or more. The effect is printed as a negative number. The sample as a whole holds a higher share of strong results than the screen did.

These compounds were tested against human ether-à-go-go-related gene (hERG) potassium channel (human, UniProt Q12809) (assay: primary screen, population patch clamp on CHO cells stably expressing hERG; higher = less effect of the substance).
Sequence of human ether-à-go-go-related gene (hERG) potassium channel (Q12809 whole entry, looked up): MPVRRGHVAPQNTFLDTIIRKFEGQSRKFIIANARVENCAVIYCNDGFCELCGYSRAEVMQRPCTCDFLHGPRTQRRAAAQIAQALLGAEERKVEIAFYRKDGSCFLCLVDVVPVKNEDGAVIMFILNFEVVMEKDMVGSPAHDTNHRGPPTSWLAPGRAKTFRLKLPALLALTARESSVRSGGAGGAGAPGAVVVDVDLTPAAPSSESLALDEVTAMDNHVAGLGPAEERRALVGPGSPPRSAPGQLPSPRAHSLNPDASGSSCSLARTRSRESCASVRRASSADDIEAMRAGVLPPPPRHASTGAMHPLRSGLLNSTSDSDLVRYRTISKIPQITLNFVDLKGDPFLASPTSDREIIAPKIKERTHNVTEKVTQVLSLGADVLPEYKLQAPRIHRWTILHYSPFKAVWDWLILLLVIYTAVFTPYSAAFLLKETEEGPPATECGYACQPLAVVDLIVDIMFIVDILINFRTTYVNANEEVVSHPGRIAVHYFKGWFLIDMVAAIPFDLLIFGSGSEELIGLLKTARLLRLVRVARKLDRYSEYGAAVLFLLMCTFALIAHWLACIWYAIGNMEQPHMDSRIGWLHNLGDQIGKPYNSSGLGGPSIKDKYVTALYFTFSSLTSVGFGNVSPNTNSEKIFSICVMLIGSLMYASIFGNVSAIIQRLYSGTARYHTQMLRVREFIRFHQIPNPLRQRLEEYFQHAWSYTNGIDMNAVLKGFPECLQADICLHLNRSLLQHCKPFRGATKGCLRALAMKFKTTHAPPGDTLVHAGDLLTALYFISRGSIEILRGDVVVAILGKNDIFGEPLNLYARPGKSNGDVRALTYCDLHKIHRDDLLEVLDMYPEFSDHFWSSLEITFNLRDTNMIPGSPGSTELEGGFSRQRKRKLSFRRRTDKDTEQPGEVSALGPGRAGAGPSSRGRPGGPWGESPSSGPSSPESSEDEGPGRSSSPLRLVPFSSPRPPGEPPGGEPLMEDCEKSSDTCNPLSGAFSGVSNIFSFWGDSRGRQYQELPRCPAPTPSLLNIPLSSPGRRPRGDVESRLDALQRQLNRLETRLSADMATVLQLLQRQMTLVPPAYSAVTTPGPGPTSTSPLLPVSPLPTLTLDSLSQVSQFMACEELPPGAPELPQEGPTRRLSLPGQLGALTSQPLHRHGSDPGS
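Also: peak tail current of the secondary pulse compared with the same well before compound.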

Point of comparison: `CCOC(=O)c1cnc2ccccc2c1Nc1ccc(C(=O)O)cc1.Cl`, “hERG current change (%, negative = inhibition) at 10uM” value 17.9%. Against it:
- CC(=O)OC1COC(N2CCc3cc([N+](=O)[O-])ccc32)C(OC(C)=O)C1OC(C)=O (stereo not drawn) — lower, 2.87%
- CC(=O)c1nc(N2C(=O)CC(Cc3cccc(C)c3)C2=O)sc1C (stereo not drawn) — lower, -16.3%
- CCOC(=O)C1CCCN(C(=O)CCCn2nnnc2CN2CCC(C)CC2)C1 (stereo not drawn) — lower, -8.13%
- O=C1Nc2ccc(Br)cc2C1(O)c1ccc(F)cc1 (stereo not drawn) — lower, 7%
- Nc1cc(=O)[nH]c(SCC(=O)NCC2CCCO2)n1 (stereo not drawn) — lower, 1.45%
- NC(=O)COC(=O)CC(c1ccccc1)c1ccccc1 — lower, 4.16%
- CCCCCCC1/C(=N\NC(=O)c2ccccc2)CCC1C(=O)OC (stereo not drawn) — lower, -43.8%
- CC(C)[C@H](NC(=O)N1CCn2c1nc1ccccc12)C(=O)N[C@@H](C(=O)O)c1ccccc1 — lower, 17.7%
- CC(C)c1ccc(N(C)C(=O)Cc2c(C(=O)O)n(C)c3ccccc23)cc1 — lower, 0.167%
- Fc1cnc(N/N=C/c2ccc(-c3ccc(Br)cc3)o2)nc1N1CCOCC1 — lower, -15.8%
- O=C(O)CCC(=O)N1CCN(c2nc(-c3ccccc3)c3cc(Br)ccc3n2)CC1 — lower, 3.79%
- COc1cccc(/C=C/C(=O)OCC(=O)c2c[nH]c3ccccc23)c1 — lower, 13%
- COc1ccccc1N1CCN(CCCNC(=O)Cn2ncc3c([nH]c4ccccc43)c2=O)CC1 — lower, -68.6%
- Cc1ccccc1CS(=O)(=O)CCC(=O)NCCCN1CCOCC1 — lower, -10.6%
- O=C(CCS(=O)(=O)Cc1ccccc1F)NCCCN1CCCCC1 — lower, 8.31%
- CC1CCN(CCCNC(=O)Cn2ncc3c([nH]c4ccccc43)c2=O)CC1 — lower, 9.35%
- Cc1ccccc1CS(=O)(=O)CCC(=O)NCCCN1CCN(c2ccccc2F)CC1 — lower, -59.3%
- O=C(Cn1ncc2c([nH]c3ccccc32)c1=O)NCCCN1CCN(c2ccccc2)CC1 — lower, -21.5%
- Nc1nc2ccccc2n1/N=C/c1cccnc1 — lower, 2.44%
- CC(C)(OC(=O)NC(=O)C(F)(F)F)C(C)(C)OC(=O)NC(=O)C(F)(F)F — higher, 31.4%
- COc1ccc(Cn2c(O)c(C=Nc3ccc(C)cc3)c3ccccc3c2=O)cc1 — lower, 2.35%
- COC(=O)C1CN(C(=O)C(C)Oc2cccc(C)c2C)c2ccccc2O1 (stereo not drawn) — lower, -8.63%
- C=CCNc1nc(NCC)nc(N2CCOCC2)n1 — lower, -0.791%
- COc1ccc(-n2nc3c(c2NC(=O)COc2ccccc2)CS(=O)C3)cc1 (stereo not drawn) — lower, -28.2%
- NC(=NC(=O)c1ccc(OCC(F)(F)F)nc1)c1ccc(Cl)cc1 — the same, 17.9%
- O=S(=O)(NCc1cccnc1)c1ccc2c(c1)OCCO2 — lower, 0.45%
- CCOC(=O)c1cnc2c(C)cccc2c1Nc1ccc(N2CCOCC2)cc1 — lower, 8.24%
- CCOC(=O)c1cnc2c(C)cccc2c1NCc1ccco1 — lower, -67.9%
- CCOC(=O)c1cccnc1SC(CC)C(=O)NCc1ccco1 (stereo not drawn) — lower, -31.5%
- CCOC(=O)c1ccc2ncc(C(=O)OCC)c(NCc3ccco3)c2c1 — lower, -24.7%
- CCOC(=O)c1cnc2c(C(=O)OC)cccc2c1NCc1ccco1 — lower, -70.2%
- CCOC(=O)c1cnc2ccccc2c1NCc1ccco1 — lower, -56.9%
- CCOC(=O)c1cnc(SCC(=O)NCc2ccco2)nc1N — lower, -14.5%
- CCOC(=O)c1cnc2c(C)cccc2c1Nc1cccc(C(=O)O)c1.Cl — lower, -8.37%
- CCOc1ccc(NC(=O)c2nc(SCC)ncc2Cl)cc1 — lower, 15%
- COc1ccc(OC)c(C(C(=O)NC2CCCCC2)N(C(=O)c2snc(C(N)=O)c2N)c2ccccc2OC)c1 (stereo not drawn) — lower, 14.8%
- O=C(COc1ccc2c3c(c(=O)oc2c1)CCCC3)NC(Cc1ccc(Cl)cc1)C(=O)O (stereo not drawn) — lower, 5.92%
- CCOC(=O)c1nc(C)n(-c2cc(Cl)cc(Cl)c2)n1 — lower, -17.5%
- CCOC(=O)c1nn(-c2ccccc2)c(=O)cc1OCC(=O)Nc1cc(C)ccc1OC — lower, -44%
- CCCNc1nc2c(c(=O)n(C)c(=O)n2C)n1Cc1ccc(F)cc1 — lower, -12.8%
- COc1ccccc1NC(=O)CCC(=O)O — higher, 23.4%
- COc1ccc(N2C(=O)CSC2c2cccs2)cc1 (stereo not drawn) — lower, -3.37%
- O=C(Oc1c(Cl)cc(Cl)c2cccnc12)c1cccs1 — lower, 1.95%
- CN1CCN(Cc2cc(Cl)c3cccnc3c2OC(=O)c2cccs2)CC1 — lower, -53.3%
- O=C(Oc1c(CN2CCOCC2)cc(Cl)c2cccnc12)c1cccs1 — lower, -21.9%
- CN(C)S(=O)(=O)c1ccc(N2CCCC2)c(C(=O)NNC(=O)c2ccc(F)cc2)c1 — lower, 15.5%
- COc1ccc(NC(=O)NNC(=O)C(C)Oc2ccc3ccccc3c2)cc1OC (stereo not drawn) — lower, -16.2%
